TROY signal inh – inhibitors of TROY-dependent NF-kB signaling. Q293 LMP1-TROYcd NF-kB luciferase reporter, 4 h. inhibition, % at 10 µM. actives 0.98% (n = 360,000);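 active means compounds whose plate-normalised and pattern-corrected inhibition of the luciferase reporter signal at the single screening dose is 50% or more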
CF NFkB inh – blocks PAF-induced NF-kB reporter in cystic fibrosis cells. KKLEB NF-kB-GFP reporter, GFP fluorescence overnight. inhibition, % at 5 µM. actives 0.86% (n = 360,000). AID 588850;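 active means at least 50% inhibition at 5 µM, scaled per plate between neutral and stimulator controls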;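 further: PAF is a Pseudomonas aeruginosa culture filtrate used as stimulus; plate controls were PAF-stimulated DMSO wells for no effect and unstimulated DMSO wells for full effect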
TWEAK-Fn14 inh – inhibitors of TWEAK-Fn14 interaction signaling. TWEAK-stimulated Fn14 reporter cells, luciferase luminescence, 8 h. inhibition, % at 10 µM. actives 2% (n = 360,000); in the data active means inhibition above about 50%
HIF-2a inh – HIF-2a inhibition; 786-0 RCC cells HIF-2a reporter, luciferase luminescence, overnight; inhibition, % at 18.8 µM; actives 0.72% (n = 360,000); AID 624352;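 active means inhibition of the luminescence signal of 40% or more relative to plate controls, in a single-dose primary screen at 18.75 µM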
KKLEB tox – CF airway cell cytotoxicity counter-screen | KKLEB CF airway cells viability, ATPlite luminescence, overnight; stronger effect = lower value; cells stimulated with P. aeruginosa culture filtrate | activity change (cytotoxicity), % at 5 µM | actives 0.36% (n = 360,000) | AID 602141;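 active means corrected activity change at or below -50% at 5 µM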
Peg3 prom inh-1 – reduces Peg3 promoter-driven luciferase expression in HeLa. actives 1.7% (n = 360,000). inhibition, % at 20 µM. AID 588405. HeLa PEG-Prom luciferase reporter, luminescence, overnight;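 active means inhibition of at least 50% at 20 µM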
Peg3 prom inh-2 – Peg3 promoter inhibition confirmation; actives 84% (n = 1,300); shares compounds with Peg3 prom inh-1; inhibition, % at 20 µM; HeLa PEG-Prom luciferase reporter, luminescence, overnight;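 active means at 20 µM dose, 40% or more inhibition averaged across four replicates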
CF NFkB inh conf – CF NF-kB inhibition confirmation, single concentration. inhibition, % at 5 µM. KKLEB CF airway cells, PAF-induced NF-kB-GFP fluorescence, overnight. actives 64% (n = 1,300). shares compounds with CF NFkB inh; in the data active means inhibition above about 40%;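 further: stimulus PAF is a Pseudomonas aeruginosa filtrate and not platelet activating factor; plate controls were DMSO wells with stimulus for no effect and unstimulated DMSO wells for full effect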
Mdm2-MdmX confirm – Mdm2/MdmX (human) interaction inhibition, confirmed. shares compounds with HIF-2a inh. SaOS-2 split-luciferase Mdm2/MdmX complementation, luminescence. inhibition, % at 8 µM. actives 99% (n = 740). AID 504601;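 active means mean inhibition of the luminescence signal across two replicates at or above 26 percent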
Target sequence (O15151 whole entry, looked up): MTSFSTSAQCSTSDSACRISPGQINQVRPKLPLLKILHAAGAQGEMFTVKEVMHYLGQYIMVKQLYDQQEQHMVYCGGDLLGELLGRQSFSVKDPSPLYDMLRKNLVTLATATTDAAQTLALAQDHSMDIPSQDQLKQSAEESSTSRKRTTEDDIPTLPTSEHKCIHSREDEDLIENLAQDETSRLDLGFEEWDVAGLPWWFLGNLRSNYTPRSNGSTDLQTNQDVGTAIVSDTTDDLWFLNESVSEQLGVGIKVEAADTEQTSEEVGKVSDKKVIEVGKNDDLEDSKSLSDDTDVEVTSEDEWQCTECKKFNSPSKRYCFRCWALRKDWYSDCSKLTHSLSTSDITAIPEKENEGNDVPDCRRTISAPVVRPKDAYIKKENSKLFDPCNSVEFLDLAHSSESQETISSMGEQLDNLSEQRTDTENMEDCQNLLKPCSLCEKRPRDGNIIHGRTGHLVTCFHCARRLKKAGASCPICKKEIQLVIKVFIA
Target sequence (Q00987 whole entry, looked up): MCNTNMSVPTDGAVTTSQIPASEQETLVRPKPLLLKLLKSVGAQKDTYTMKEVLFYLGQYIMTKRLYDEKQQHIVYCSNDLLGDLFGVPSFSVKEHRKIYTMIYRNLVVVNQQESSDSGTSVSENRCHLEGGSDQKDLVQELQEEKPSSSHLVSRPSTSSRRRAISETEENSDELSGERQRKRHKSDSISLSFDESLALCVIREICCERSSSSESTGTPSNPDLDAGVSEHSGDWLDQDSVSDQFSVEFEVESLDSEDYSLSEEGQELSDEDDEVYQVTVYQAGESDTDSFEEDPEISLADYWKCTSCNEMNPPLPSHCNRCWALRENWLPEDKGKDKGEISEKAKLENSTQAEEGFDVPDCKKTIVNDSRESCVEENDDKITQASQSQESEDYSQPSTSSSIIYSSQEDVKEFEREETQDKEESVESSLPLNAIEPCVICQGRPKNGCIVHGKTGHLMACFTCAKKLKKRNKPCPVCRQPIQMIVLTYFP
HIF-2a conf – confirmation of HIF-2a inhibitors; AID 651580; shares compounds with HIF-2a inh; actives 56% (n = 1,800); 786-0 RCC cells, HIF-2a luciferase reporter luminescence, overnight; inhibition, % at 18.8 µM;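 active means mean inhibition across four replicates of at least 40 percent at the single tested concentration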
HIF-1a counter – HIF-1a inhibition counter-screen for HIF-2a hits; AID 651589; actives 72% (n = 1,800); inhibition, % at 18.8 µM; shares compounds with HIF-2a inh; MiaPaCa-2 HIF-1a luciferase reporter, desferoxamine, overnight;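 active means mean inhibition of the reporter signal across four replicates at the single tested dose of 50% or more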
* hit, by the source's call; . = no result shown. An excerpt weighted towards active compounds, which were near 4% of everything screened.

SMILES | TROY signal inh | CF NFkB inh | TWEAK-Fn14 inh | HIF-2a inh | KKLEB tox | Peg3 prom inh-1 | Peg3 prom inh-2 | HIF-2a conf | HIF-1a counter | others
COC(=O)CSc1ncccc1-c1nc2ccccc2[nH]1 | -25 | 1 | -11 | -37 | -2 | -27 | . | . | .
O=C(NCCc1ccccc1F)c1ccc2c(c1)OCCO2 | 86* | 2 | 108* | 91* | -26 | 106* | 93* | 96* | 101* | Mdm2-MdmX confirm=96*
CSc1nccc(-c2nn(-c3ccc(C)cc3)ccc2=O)n1 | 17 | 13 | 15 | 9 | -10 | 22 | . | . | .
CCn1c(C)cc(C(=O)COC(=O)c2ccccc2[N+](=O)[O-])c1C | 90* | 5 | 105* | 82* | -67* | 94* | 91* | 87* | 87* | Mdm2-MdmX confirm=98*
COc1ccc(-c2cnc3c(NC=O)cc(-c4ccc(C(=O)N5CCOCC5)cc4)cn23)cc1OC | 14 | 57* | -16 | 41* | -35 | 35 | . | 45* | 69* | CF NFkB inh conf=63*
Cc1noc(-c2ccc(Cl)cc2)c1C(=O)O/N=C(\N)c1ccc(C(C)(C)C)cc1 | -24 | 10 | -19 | 0 | -2 | 112* | 98* | . | . | Mdm2-MdmX confirm=103*
Clc1ccc(Cn2nnc(-c3ccc(CN4CCOCC4)cc3)n2)cc1 | -18 | 7 | -8 | -59 | -11 | -22 | . | . | .
Cc1ccnc(NC(=O)c2cccc(NC(=O)c3ccc(Cl)cc3)c2)c1 | -20 | -13 | -7 | -87 | -2 | -36 | . | . | .
COc1cccc(-c2nnc3n2N=C(C(C)(C)C)CS3)c1 | 64* | 94* | 92* | 27 | -24 | 98* | 75* | . | . | CF NFkB inh conf=98*;Mdm2-MdmX confirm=103*
O=C(NCCCN1CCCC1)Nc1ccc(F)cc1 | -6 | 9 | -32 | 7 | 1 | 4 | . | . | .
O=C(OCC(=O)N1CCc2ccccc21)c1ccccc1F | -20 | -26 | -19 | -25 | 3 | -224 | . | . | .
Cc1cc(C(=O)COC(=O)c2ccccc2Br)c(C)n1CC1CCCO1 (stereo not drawn) | 71* | 15 | 92* | 55* | -32 | 54* | 78* | 68* | 90*
S=C(Nc1ccccc1)Nc1ccc(OCc2ccc(Cl)cc2Cl)cc1 | 81* | 2 | 32 | 93* | 0 | 79* | 74* | 98* | 100*
Cc1ccc(NC(=O)O/N=C/c2c(C)nn(C(C)(C)C)c2C)cc1Cl | 82* | 14 | 103* | 91* | -26 | 104* | 98* | 97* | 104* | Mdm2-MdmX confirm=101*
O=C(N/N=C/c1sc(N2CCOCC2)nc1-c1ccccc1)c1cccc(S(=O)(=O)N2CCCC2)c1 | 10 | -26 | 51* | 32 | 5 | 66* | 66* | . | . | Mdm2-MdmX confirm=80*
Cc1ccc2nc(Cl)c(CN(Cc3cccs3)C(=O)C3CC3)cc2c1 | 2 | 16 | 9 | 13 | -13 | 15 | . | . | .
COc1cc2c(cc1OC)CN(CC(O)c1ccccc1)CC2 (stereo not drawn) | -13 | -22 | -8 | 3 | 3 | -8 | . | . | .
O=C(NC1=NCCS1)C1COc2ccccc2O1 (stereo not drawn) | 86* | 5 | 106* | 83* | -14 | 106* | 82* | 90* | 85*
O=C(Nc1ccccc1)NN(C(=O)CCl)c1ccccc1 | -4 | 70* | 69* | 58* | -34 | 100* | 92* | 67* | 90* | Mdm2-MdmX confirm=103*
Cn1c(N)c(C(=O)COC(=O)CCC2CCCC2)c(=O)n(C)c1=O | 5 | -9 | 17 | 10 | -1 | 4 | . | . | .
C=C1CC2(OC1=O)c1ccccc1CCc1ccccc12 | 51* | 89* | 34 | 90* | -85* | 97* | 97* | 98* | 107*
Cc1csc(=NC(=O)c2ccccc2)n1C | -32 | -2 | 2 | -243 | -5 | -259 | . | . | .
O=C(N/N=C/c1cccs1)c1n[nH]c2c1CCCC2 | 68* | 11 | 93* | 47* | -7 | 78* | 56* | 65* | 57*
CCCc1nn2c(-c3ccccc3)nnc2o1 | 8 | 7 | -1 | 1 | 11 | 3 | . | . | .
CCCCCCCCCCCCCCCC(O)C[N+](C)(C)CCO (stereo not drawn) | 2 | 54* | -61 | 62* | -62* | 104* | 87* | 52* | 92*
SMILES | TROY signal inh | CF NFkB inh | TWEAK-Fn14 inh | HIF-2a inh | KKLEB tox | Peg3 prom inh-1 | Peg3 prom inh-2 | HIF-2a conf | HIF-1a counter | others
Nc1ccc[n+](Cc2ccccn2)c1 | -12 | 1 | -9 | 10 | -4 | 11 | . | . | .
c1ccc2c(C3=NNC(=NC4CCCCC4)SC3)c[nH]c2c1 | -19 | -7 | -39 | -124 | -4 | -134 | . | . | .
Cc1cc(C(=O)COC(=O)c2ccccc2O)c(C)n1Cc1cccs1 | 64* | 13 | 102* | 90* | -44 | 91* | 87* | 96* | 97*
COc1ccc([C@]2(C(C)C)ON(c3ccccc3C(F)(F)F)C2=O)cc1 | -5 | 58* | 18 | 21 | -8 | 66* | . | . | . | CF NFkB inh conf=52*
CCOc1ccc(C(=O)N2CCC3(CC2)NCCc2[nH]cnc23)cc1 | 2 | 6 | 12 | 16 | 7 | -4 | . | . | .
CC(C)CCNC(=O)NC(=O)COC(=O)CCN=C1NS(=O)(=O)c2ccccc21 | 17 | 5 | 12 | 14 | 9 | -2 | . | . | .
CCOc1ccc(C(=O)Nc2cccc(C(=O)O)c2C)cc1Cl | -15 | 3 | 68* | 54* | 5 | 55* | 14 | 54* | 13
c1nc(NCc2ccc3c(c2)OCO3)c2cc(-c3ccc4c(c3)OCCO4)ccc2n1 | 21 | 10 | -10 | -6 | 8 | -12 | . | . | .
C/C(=N/NC(=O)c1cc(C2CC2)[nH]n1)c1cccs1 | 2 | 14 | 89* | 49* | -12 | 63* | 47* | 67* | 16
